Where “and” joins values, the source holds several entries; their conditions need not be identical. Equal values may be shown once. Inconclusive results are not listed. Entries that show only a call come without a potency. The source holds several records for some structures; these can differ, active in one and inactive in another. Calls of active or inactive are those of the source. Unless noted, the call rests on the fitted dose curve; in most records, active means well fitted curve in the direction sought with a large enough effect; inconclusive means small, poorly fitted or top-dose-only effect, or another doubt; inactive means no such curve, though single readings can be large; an effect the other way counts as inactive or inconclusive.
Key:
[1] = target: Glucocorticoid receptor (Homo sapiens) (UniProt P04150); test: GR-GFP Redistribution (AID 450;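 active means compounds whose dose series gives a full or clear partial fitted curve of increased nuclear translocation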; further: potency means the concentration at half of the fitted maximal effect); details: U2OS GR-GFP nuclear translocation, laser cytometry, 2 h
Sequence of Glucocorticoid receptor (Homo sapiens) (P04150 whole entry, looked up): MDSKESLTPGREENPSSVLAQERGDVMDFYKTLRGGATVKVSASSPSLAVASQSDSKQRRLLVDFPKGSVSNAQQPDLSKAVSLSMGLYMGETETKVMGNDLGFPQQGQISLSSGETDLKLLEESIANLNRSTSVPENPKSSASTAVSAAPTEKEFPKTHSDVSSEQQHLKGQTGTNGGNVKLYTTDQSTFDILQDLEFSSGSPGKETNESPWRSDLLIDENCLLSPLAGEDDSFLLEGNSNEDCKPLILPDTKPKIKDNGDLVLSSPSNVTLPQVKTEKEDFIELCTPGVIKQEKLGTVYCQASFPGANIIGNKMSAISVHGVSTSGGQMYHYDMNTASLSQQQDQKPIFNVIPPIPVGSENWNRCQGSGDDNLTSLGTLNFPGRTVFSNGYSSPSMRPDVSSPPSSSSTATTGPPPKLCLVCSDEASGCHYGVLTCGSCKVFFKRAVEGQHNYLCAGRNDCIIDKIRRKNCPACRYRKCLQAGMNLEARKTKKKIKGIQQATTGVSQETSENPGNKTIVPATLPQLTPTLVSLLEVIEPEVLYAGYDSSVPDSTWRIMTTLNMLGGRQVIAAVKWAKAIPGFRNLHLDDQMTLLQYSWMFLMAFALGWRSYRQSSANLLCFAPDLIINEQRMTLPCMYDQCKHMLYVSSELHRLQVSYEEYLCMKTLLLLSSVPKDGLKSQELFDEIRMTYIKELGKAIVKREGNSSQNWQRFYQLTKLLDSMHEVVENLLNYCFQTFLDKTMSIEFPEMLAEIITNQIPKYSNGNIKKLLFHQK

[2] = target: Mitogen-activated protein kinase 10 (Mus musculus) (UniProt Q61831); test: JNK3 AlphaScreen Assay (AID 530; active means well fitted curve in either direction with a large enough effect, not every such curve was filed as active;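 further: kinase came from lysate of stimulated human HepG2 cells; signal reports phosphorylation of biotinylated GST-cJun 1-79 at Ser73 with 10 µM ATP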); details: JNK3 lysate, c-Jun phosphorylation; series mostly up to 57.1 µM
Summary of the method: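 Activity was read by AlphaScreen after JNK3-containing HepG2 lysate (cytokine pre-activated) phosphorylated biotinylated GST-cJun with 10 uM ATP at room temperature. Phospho-Ser73 cJun antibody with Protein-A acceptor beads provided detection.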

[3] = Cell Viability - N2a (AID 540); details: N2a mouse neuroblastoma cell viability; activity change, negative = cytotoxicity: at 92.2 µM (top of the series); further: nearly all actives have a fitted effect of over 45% in size; further: potency means the concentration at half of the fitted maximal effect
Summary of the method: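 CellTiter-Glo ATP luminescence, read 20 min after reagent at room temperature, reported viability following 40 h compound treatment at 37 °C. N2a mouse neuroblastoma cells seeded 1500/well; Hill equation gave AC50.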

[4] = Cell Viability - HUV-EC-C (AID 542); details: HUV-EC-C endothelial cell viability, qHTS; series mostly up to 92.2 µM; further: nearly all actives have a fitted effect of over 35% in size; further: potency means the concentration at half of the fitted maximal effect
Summary of the method: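 CellTiter-Glo luminescence measured ATP loss in HUV-EC-C cells (1000/well) after 40 hr compound exposure at 37 °C, in complete culture medium. Concentration-response data were Hill-fitted to give AC50.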

[5] = Cell Viability - H-4-II-E (AID 543); details: H-4-II-E rat hepatoma viability; series mostly up to 92.2 µM; further: nearly all actives have a fitted effect of over 35% in size; further: potency means the concentration at half of the fitted maximal effect
Summary of the method: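 CellTiter-Glo luminescence (intracellular ATP) measured after 40 h compound exposure at 37 °C in H-4-II-E rat hepatoma cells seeded at 1500/well. Values are AC50s fitted with the standard Hill equation.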

[6] = Cell Viability - SH-SY5Y (AID 544); details: SH-SY5Y neuroblastoma cell viability; series mostly up to 92.2 µM; further: nearly all actives have a fitted effect of over 55% in size; further: potency means the concentration at half of the fitted maximal effect
Summary of the method: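 Cytotoxicity measured via ATP-dependent luciferase luminescence (CellTiter-Glo) following 40 h, 37 °C exposure of 1500 SH-SY5Y cells per well. Concentration-response data were fitted with the standard Hill equation to give AC50.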

[7] = Cell Viability - Renal Proximal Tubule (AID 545); details: renal proximal tubule cells viability; series mostly up to 91.7 µM; further: nearly all actives have a fitted effect of over 40% in size; further: potency means the concentration at half of the fitted maximal effect
Summary of the method: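 Primary rat renal proximal tubule cells (1000/well) were treated with compounds for 40 hr at 37 °C in complete medium. Intracellular ATP was measured by CellTiter-Glo luminescence, and AC50 values came from Hill-equation fits of concentration-response data.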

[8] = Cell Viability - Mesenchymal (AID 546); details: mesenchymal cells viability, qHTS; activity change, negative = cytotoxicity: at 91.7 µM (top of the series);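 further: cells exposed to compound for 40 hours before reading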; further: potency means the concentration at half of the fitted maximal effect
Text: NIH Chemical Genomics Center [NCGC]
NIH Molecular Libraries Screening Centers Network [MLSCN]
National Institutes of Environmental Health Sciences [NIEHS]
National Toxicology Program [NTP]
We have developed a 1536-well cell-based assay for quantitative high throughput screening (qHTS) against a number of cell lines to determine in vitro cytotoxicity of small molecules. This particular assay uses the kidney mesenchymal cell line which is derived from normal human renal glomeruli.
NCGC Assay Protocol Summary:
The CellTiter-Glo luminescent cell viability assay (Promega) is a homogeneous method to measure the number of viable cells in culture. The end point readout of this assay is based on quantitation of intracellular ATP, an indicator of metabolic activity, using the luciferase reaction. Luciferase catalyzes the oxidation of beetle Luciferin to oxyluciferin and light in the presence of ATP. The luminescent signal is proportional to amount of ATP present.
Using the CellTiter-Glo luminescent cell viability assay, the amount of cellular ATP was measured in the kidney mesenchymal cell line with complete culture medium following compound treatment for 40 hours. The assay was performed in opaque white Kalypsys 1536-well plates. In the screen, tamoxifen and doxorubicin were used as positive controls. Library compounds were measured for their ability to cause acute toxicity in the cell line, as reflected by a decrease in intracellular ATP levels, in a concentration-dependent manner. […] AC50 values were determined from concentration-response data modeled with the standard Hill equation.
qHTS protocol for CellTiter Glo kidney mesenchymal cells cellular assay
[Step] [Parameter] [Value] [Description]
1. Reagent; 5 uL; 1000 kidney mesenchymal cells/well
2. Time; 5 hr; 37 °C incubation
4. Controls; 23 nL; Tamoxifen 0.34 uM to 100 uM & Doxorubicin 0.02 nM to 100 uM
5. Time; 40 hr; 37 °C incubation
6. Reagent; 5 uL; CellTiter Glo reagent
7. Time; 20 min; Room Temperature
8. Detection; Luminescence; Viewlux plate reader
Keywords: cell viability, cytotoxicity, Kidney mesenchymal cell line, luminescence, NTPHTS, NTPHTS_NCGC, NIEHS, EPA, DSSTox, MLSMR, MLSCN, NIH Roadmap, qHTS, NCGC

[9] = Cellular Toxicity (caspase-3) HepG2 (AID 654); details: HepG2 caspase-3 activation, luminescence; series mostly up to 92.2 µM; further: potency means the concentration at half of the fitted maximal effect;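 on caspase-3 activation: cells exposed to compound for 16 hours before reading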
Summary of the method: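 Caspase 3/7 activation is measured as a luminescence increase (aminoluciferin substrate) after 16 h compound exposure of human hepatocarcinoma HepG2 cells. AC50 values are Hill fits, scaled between DMSO baseline and 100 uM tamoxifen stimulation.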

[10] = Cell Viability - NIH 3T3 (AID 541); details: NIH 3T3 cell viability, qHTS; activity change, negative = cytotoxicity: at 92.2 µM (top of the series); further: nearly all actives have a fitted effect of over 25% in size; further: potency means the concentration at half of the fitted maximal effect
Summary of the method: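 Intracellular ATP (CellTiter-Glo luminescence, 20 min at room temperature) measured after 40 hr compound exposure at 37 °C of 1000 NIH 3T3 mouse fibroblasts/well in complete medium; AC50 derived by Hill-equation modelling of qHTS concentration-response curves.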

O=C(CCCN1CCC(n2c(=O)[nH]c3ccccc32)CC1)c1ccc(F)cc1
Potency [1]: > 20.6 µM (inactive) | outcome [2]: inactive

COC(=O)C1=CCCN(C)C1
Potency [1]: > 46 µM (inactive) and > 20.6 µM (inactive) | outcome [2]: inactive

CC(C)[N+](C)(CCC(C(N)=O)(c1ccccc1)c1ccccc1)C(C)C
Potency [1]: > 20.6 µM (inactive) | outcome [2]: inactive

Oc1ccc2[nH]cc(CCCCN3CC=C(c4ccccc4)CC3)c2c1
Potency [1]: > 46 µM (inactive)

CN(C)C(=S)SSC(=S)N(C)C
outcome [2]: inactive | Potency [3]: 5.01 µM (active) | Potency [4]: 15.8 µM (active) | Potency [5]: 3.98 µM (active) | Potency [6]: 0.0158 µM (active) | Potency [7]: 20 µM (active) | activity change, negative = cytotoxicity [8]: -103% (active) | Potency [9]: inactive

Cc1ccc(O)cc1
outcome [2]: inactive

NC(=O)CN1CCCC1=O
Potency [1]: > 46 µM (inactive) and > 20.6 µM (inactive) | outcome [2]: inactive

O=C(O)c1nn(Cc2ccc(Cl)cc2Cl)c2ccccc12
Potency [1]: > 46 µM (inactive) | outcome [2]: inactive

CC[n+]1c(-c2ccccc2)c2cc(N)ccc2c2ccc(N)cc21
activity change, negative = cytotoxicity [3]: -81.5% (active) | Potency [8]: 31.6 µM (active) | Potency [9]: inactive

c1ccc2nc(N3CCNCC3)ccc2c1
Potency [1]: > 46 µM (inactive) and > 20.6 µM (inactive) | outcome [2]: inactive

CNC(=O)Oc1cccc2ccccc12
outcome [2]: inactive | Potency [3]: inactive | Potency [4]: inactive | Potency [5]: inactive | Potency [7]: inactive | Potency [8]: inactive | Potency [9]: inactive

COP(=O)(OC)C(O)C(Cl)(Cl)Cl (stereo not given)
Potency [1]: > 20.6 µM (inactive)

CN1[C@@H]2CC[C@H]1CC(OC(=O)c1cc(Cl)cc(Cl)c1)C2 (stereo not given in full)
Potency [1]: > 46 µM (inactive) | outcome [2]: inactive

OC(c1ccccc1)(c1ccccc1)C1CCNCC1
Potency [1]: > 20.6 µM (inactive) | outcome [2]: inactive

C[C@@H]1C[C@@H]([C@H](O)CC2CC(=O)NC(=O)C2)C(=O)[C@@H](C)C1
outcome [2]: inactive | Potency [3]: 0.126 µM (active) | Potency [10]: 100 nM (active) and 126 nM (active) | Potency [4]: 0.1 µM (active) | Potency [5]: 126 nM (active) and 100 nM (active) | Potency [6]: 63.1 nM (active) and inactive | Potency [8]: 79.4 nM (active) and 50.1 nM (active) | Potency [9]: inactive

CCC(=O)O[C@H]1CC[C@H]2[C@@H]3CCC4=CC(=O)CC[C@]4(C)[C@H]3CC[C@]12C
Potency [1]: > 20.6 µM (inactive) | outcome [2]: inactive

COP(=O)(OC)OC=C(Cl)Cl
outcome [2]: inactive | Potency [3]: inactive | Potency [10]: 12.6 µM (active) | Potency [4]: inactive | Potency [5]: inactive | Potency [6]: 15.8 µM (active) | Potency [7]: inactive | Potency [8]: inactive | Potency [9]: inactive

C[N+]1(C)[C@@H]2CC[C@H]1CC(OC(=O)C(CO)c1ccccc1)C2 (stereo not given in full)
Potency [1]: > 20.6 µM (inactive)

COc1ccc(CN2CCNCC2)c(OC)c1OC
Potency [1]: > 20.6 µM (inactive) | outcome [2]: inactive

CCCCCCCCCCCC[N+](C)(C)CCOc1ccccc1
outcome [2]: inactive | Potency [3]: 7.94 µM (active) | activity change, negative = cytotoxicity [10]: -137% (active) | Potency [4]: 31.6 µM (active) | Potency [5]: 39.8 µM (active) | Potency [6]: inactive | Potency [7]: 12.6 µM (active) | Potency [8]: 25.1 µM (active) | Potency [9]: 39.8 µM (active)

C[C@H](N)[C@H](O)c1ccc(O)c(O)c1
outcome [2]: inactive

COc1ccc(C(=O)N2CCCC2=O)cc1
Potency [1]: > 46 µM (inactive) and > 20.6 µM (inactive) | outcome [2]: inactive

CCCCCCCCC(=O)NCc1ccc(O)c(OC)c1
Potency [1]: > 46 µM (inactive)

O=C1NCN(c2ccccc2)C12CCN(CCCOc1ccc(F)cc1)CC2
Potency [1]: > 46 µM (inactive) | outcome [2]: inactive

O=C(CCl)c1ccc(Cl)cc1Cl
outcome [2]: inactive | Potency [3]: 31.6 µM (active) | activity change, negative = cytotoxicity [10]: -145% (active) | Potency [5]: 10 µM (active) | Potency [6]: 1.26 µM (active) | Potency [8]: 31.6 µM (active) | Potency [9]: inactive

Oc1c(Br)cc(Br)cc1Br
outcome [2]: inactive | Potency [3]: inactive | Potency [10]: inactive | Potency [4]: inactive | Potency [5]: inactive | Potency [6]: inactive | Potency [7]: inactive | Potency [8]: inactive | Potency [9]: inactive
